Test results as given in PubChem BioAssay (Tox21).
Several values for one entry are separate records, joined by “and”; a condition that tells them apart may be missing. Equal values may be shown once. Results filed as inconclusive are left out. Where a call stands in place of a potency, no number is given. Some structures have more than one record in an assay (separate samples or runs), and their calls can disagree. Activity calls are given as the source filed them. Unless noted, the call rests on the fitted dose curve; in most records, active means well fitted curve in the direction sought with a large enough effect in the repeat runs; inconclusive means weak or mixed curves; inactive means no such curve, though single readings can be large; an effect the other way counts as inactive or inconclusive.

Experiments:
[1] = qHTS assay to identify small molecule antagonists of the estrogen related receptor signaling pathway with the pleiotropic PPARgamma coactivator (PGC) from Tox21 10K library (AID 1224841; call rule not given here; further: actives are mostly falling curves and most rising ones were filed inactive; nearly all actives have a fitted effect of over 50% in size; further: potency means the concentration at half of the fitted maximal effect)
Procedure, shortened: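 Luminescence (One-Glo, 30 min at room temperature) after 18 h compound treatment at 37 C of PGC/ERR reporter cells plated at 2,000 cells/well and settled 6 h beforehand.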

[2] = qHTS assay to identify small molecule antagonists of the estrogen related receptor (ERR) signaling pathway from Tox21 library (AID 1224848); further: nearly all actives have a fitted effect of over 50% in size; further: potency means the concentration at half of the fitted maximal effect
Procedure, shortened: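 Tox21 10K compounds in DMSO tested for ERR pathway antagonism in NTP's ERR cell line; 18 h, 37 C exposure; ONE-Glo luminescence.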

[3] = qHTS RealTime-Glo MT Cell Viability Assay in HEK293 cells - 8 hour (AID 1224887); further: nearly all actives have a fitted effect of over 50% in size; further: potency means the concentration at half of the fitted maximal effect
Procedure, shortened: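 Luminescence, which tracks viable cell number through reduction of the prosubstrate to a NanoLuc substrate, was read over continuous 37 C culture. Cells (600/well) were premixed with reagent and rested 5 h before 23 nL of compound in DMSO was pinned.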

[4] = target: Estrogen receptor (Homo sapiens) (UniProt P03372); test: qHTS assay to identify small molecule antagonists of the estrogen receptor alpha (ER-alpha) signaling pathway using the BG1 cell line in the presence of 0.1 nM 17-beta-estradiol (AID 1259244); further: nearly all actives have a fitted effect of over 50% in size; further: potency means the concentration at half of the fitted maximal effect
Sequence of Estrogen receptor (Homo sapiens) (P03372 whole entry, looked up): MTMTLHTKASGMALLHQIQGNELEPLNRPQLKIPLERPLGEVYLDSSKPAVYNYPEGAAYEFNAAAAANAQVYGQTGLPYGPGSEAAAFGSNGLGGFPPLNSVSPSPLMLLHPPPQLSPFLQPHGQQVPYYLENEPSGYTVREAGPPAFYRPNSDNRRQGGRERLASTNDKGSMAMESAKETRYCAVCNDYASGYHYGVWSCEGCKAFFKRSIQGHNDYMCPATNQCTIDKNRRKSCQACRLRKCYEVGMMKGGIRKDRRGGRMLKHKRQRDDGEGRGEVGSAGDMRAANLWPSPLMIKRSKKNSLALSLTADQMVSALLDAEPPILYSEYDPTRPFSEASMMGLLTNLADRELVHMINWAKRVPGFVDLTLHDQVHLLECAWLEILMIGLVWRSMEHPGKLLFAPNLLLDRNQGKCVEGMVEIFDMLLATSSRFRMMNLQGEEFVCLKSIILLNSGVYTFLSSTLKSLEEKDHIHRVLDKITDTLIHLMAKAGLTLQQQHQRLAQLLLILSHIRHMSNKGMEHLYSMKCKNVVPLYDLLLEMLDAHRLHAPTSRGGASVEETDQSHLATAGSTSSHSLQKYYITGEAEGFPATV
Procedure, shortened: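 Luciferase luminescence (ONE-Glo, 30 min at room temperature) was read after 22 hr at 37C exposure to compounds plus 17beta-estradiol at 0.1 nM final. Cells were VM7Luc4E2 with endogenous ER-alpha and an ERE-driven luciferase, pre-cultured 5 days in hormone-depleted medium.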

[5] = qHTS assay to identify small molecule agonists of the estrogen receptor beta (ER-beta) signaling pathway - cell viability counter screen (AID 1259380); further: nearly all actives have a fitted effect of over 30% in size; further: potency means the concentration at half of the fitted maximal effect
Procedure, shortened: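 Cell viability counter screen: CellTiter-Glo luminescence (30 min, room temperature) measured in the same wells as the beta-lactamase readout, after 16 hr compound exposure at 37C of ER-beta-bla HEK293T cells in 2% charcoal-stripped FBS medium.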

[6] = Human pregnane X receptor (PXR) small molecule agonists, qHTS cell viability counter screen (AID 1346977); further: nearly all actives have a fitted effect of over 50% in size; further: potency means the concentration at half of the fitted maximal effect
Procedure, shortened: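 Fluorescence read-out (CellTiter-Fluor) of viability in PXR-Luc HepG2 cells, multiplexed with the luciferase agonist read. Compounds in DMSO added after 5hr plating; 24hr total exposure at 37C, 5% CO2.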

[7] = target: Progesterone receptor (Homo sapiens) (UniProt P06401); test: qHTS assay to identify small molecule agonists of the progesterone receptor (PR) signaling pathway (AID 1346784; calls by dose curve; further: nearly all actives have a fitted effect of over 30% in size)
Sequence of Progesterone receptor (Homo sapiens) (P06401 whole entry, looked up): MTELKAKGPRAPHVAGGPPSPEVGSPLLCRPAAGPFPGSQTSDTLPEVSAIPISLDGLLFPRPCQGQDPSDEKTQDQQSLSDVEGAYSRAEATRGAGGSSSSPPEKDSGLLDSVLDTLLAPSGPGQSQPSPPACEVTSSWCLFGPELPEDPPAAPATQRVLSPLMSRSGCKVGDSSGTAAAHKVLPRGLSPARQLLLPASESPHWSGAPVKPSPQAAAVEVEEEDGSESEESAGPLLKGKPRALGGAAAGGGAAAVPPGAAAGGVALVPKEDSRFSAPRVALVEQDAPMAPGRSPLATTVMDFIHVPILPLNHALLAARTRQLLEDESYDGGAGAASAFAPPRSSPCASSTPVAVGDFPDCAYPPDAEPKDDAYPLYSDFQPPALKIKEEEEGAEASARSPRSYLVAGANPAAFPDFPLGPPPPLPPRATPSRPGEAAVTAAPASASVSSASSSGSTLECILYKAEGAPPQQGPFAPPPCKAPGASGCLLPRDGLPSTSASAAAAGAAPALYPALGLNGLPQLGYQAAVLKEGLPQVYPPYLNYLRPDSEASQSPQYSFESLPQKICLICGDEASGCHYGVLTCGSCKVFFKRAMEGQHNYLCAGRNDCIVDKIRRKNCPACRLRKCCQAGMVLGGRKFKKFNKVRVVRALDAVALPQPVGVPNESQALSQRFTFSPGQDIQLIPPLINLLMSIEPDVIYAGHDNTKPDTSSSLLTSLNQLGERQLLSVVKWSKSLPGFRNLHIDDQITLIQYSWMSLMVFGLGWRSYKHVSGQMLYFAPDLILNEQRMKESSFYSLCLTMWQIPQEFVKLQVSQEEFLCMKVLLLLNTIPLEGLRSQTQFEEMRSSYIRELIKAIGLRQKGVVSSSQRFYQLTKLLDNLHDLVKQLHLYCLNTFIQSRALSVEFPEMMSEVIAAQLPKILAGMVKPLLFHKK
Procedure, shortened: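 HEK 293T PR-UAS-bla reporter cells, 2% charcoal-stripped FBS; 6 hr settle at 37C/5% CO2, compound (DMSO) 16 hr, LiveBLAzer B/G FRET substrate 2 hr RT, fluorescence intensity read.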

[8] = qHTS assay to identify small molecule antagonists of the progesterone receptor (PR) signaling pathway - cell viability counter screen (AID 1346798); further: nearly all actives have a fitted effect of over 50% in size; further: potency means the concentration at half of the fitted maximal effect
Procedure, shortened: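 Luminescence readout (CellTiter-Glo, 30 min, RT) of viability in PR-UAS-bla HEK293T cells exposed to compound and R5020 agonist for 16 hr at 37C, 5% CO2; run in the same wells as the beta-lactamase reporter read.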

[9] = target: Cytochrome P450 2D6 (Homo sapiens) (UniProt P10635); test: Cytochrome P450 Family 2 Subfamily D Member 6 (CYP2D6) small molecule antagonists: luciferase reporter qHTS assay (AID 1671196); further: nearly all actives have a fitted effect of over 50% in size; further: potency means the concentration at half of the fitted maximal effect
Sequence of Cytochrome P450 2D6 (Homo sapiens) (P10635 whole entry, looked up): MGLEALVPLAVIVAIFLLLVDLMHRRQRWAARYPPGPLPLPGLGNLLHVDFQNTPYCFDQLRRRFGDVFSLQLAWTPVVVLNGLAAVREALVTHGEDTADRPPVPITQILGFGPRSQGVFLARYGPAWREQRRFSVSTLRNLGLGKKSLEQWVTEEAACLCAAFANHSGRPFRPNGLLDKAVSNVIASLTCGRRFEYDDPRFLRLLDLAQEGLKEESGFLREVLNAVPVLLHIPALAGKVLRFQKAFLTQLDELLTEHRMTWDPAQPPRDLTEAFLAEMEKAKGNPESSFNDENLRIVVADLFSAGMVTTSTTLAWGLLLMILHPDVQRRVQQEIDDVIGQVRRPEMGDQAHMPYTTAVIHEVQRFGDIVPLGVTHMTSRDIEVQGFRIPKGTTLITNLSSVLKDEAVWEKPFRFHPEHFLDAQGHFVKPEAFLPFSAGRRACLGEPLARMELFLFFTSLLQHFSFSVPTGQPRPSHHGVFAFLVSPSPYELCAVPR
Procedure, shortened: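 CYP2D6 activity was followed as luminescence from its luciferin product after a 1 h NADPH-driven reaction at room temperature. Enzyme-substrate mix and compound were pre-incubated for 10 min, and the signal was read 20 min after adding detection reagent.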

[10] = qHTS assay for small molecule agonists of the p53 signaling pathway (AID 651631; calls by dose curve; further: nearly all actives have a fitted effect of over 15% in size; further: potency means the concentration at half of the fitted maximal effect)
Procedure, shortened: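 p53RE-bla HCT-116 cells; compounds 16 h, 37 °C; LiveBLAzer B/G FRET substrate 2 h RT; fluorescence intensity read-out, qHTS format.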

[11] = qHTS assay to test for compound auto fluorescence at 460 nm (blue) in HEK293 cell free culture (AID 720681)
Procedure, shortened: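 Test compounds were pinned into cell-free culture medium (DMEM with 10% FBS) and fluorescence was read directly at Ex/Em 405/460 nm. Signals were expressed as fluorescence equivalents of triamterene, with DMSO vehicle as control.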

[12] = qHTS assay to test for compound auto fluorescence at 590 nm (red) in HEK293 cell free culture (AID 720683)
Procedure, shortened: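 Tox21 10K library compounds were pinned into cell-free DMEM with 10% FBS and fluorescence was read at excitation 540 nm. Activity is expressed as Rose Bengal sodium equivalency.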

[13] = qHTS assay for identifying genotoxic compounds that show differential cytotoxicity against isogenic chicken DT40 cell lines with known DNA damage response pathways - wild type cell line (AID 743012); further: nearly all actives have a fitted effect of over 60% in size; further: potency means the concentration at half of the fitted maximal effect
Procedure, shortened: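 Viability by ATP luminescence (CellTiter-Glo, 30 min RT) after 40 h compound treatment at 37 C/5% CO2, using 300 parental DNA repair-proficient DT40 cells per well.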

[14] = qHTS assay to identify small molecule antagonists of the androgen receptor (AR) signaling pathway using the MDA cell line - cell viability counter screen (AID 743041; further: nearly all actives have a fitted effect of over 45% in size; further: potency means the concentration at half of the fitted maximal effect)
Procedure, shortened: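 In this qHTS counter assay, fluorescence intensity after CellTiter-Fluor addition indicated viability of MDA-kb2 AR-luc cells given compounds and R1881 for 16 h at 37C.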

[15] = qHTS assay to identify small molecule antagonists of the thyroid receptor (TR) signaling pathway (AID 743065); further: nearly all actives have a fitted effect of over 55% in size; further: potency means the concentration at half of the fitted maximal effect
Procedure, shortened: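 GH3.TRE-Luc rat pituitary cells carrying two TR response elements driving luciferase were plated for 4 h, given compound plus 1 nM T3 (final), and incubated 23.5 h at 37 C. ONE-Glo luminescence measured reporter inhibition; CellTiter-Fluor fluorescence tracked cytotoxicity.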

[16] = qHTS assay to identify small molecule antagonists of the estrogen receptor alpha (ER-alpha) signaling pathway using the BG1 cell line - cell viability counter screen (AID 743081);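 further: compound given together with 17beta-estradiol as the ER stimulus; series mostly up to about 70 µM; nearly all actives have a fitted effect of over 45% in size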
[17] = qHTS assay to identify aromatase inhibitors - cell viability counter screen (AID 743084);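 further: cells stimulated with testosterone during compound exposure; nearly all actives have a fitted effect of over 55% in size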; further: potency means the concentration at half of the fitted maximal effect
[18] = qHTS assay to identify small molecule that activate the aryl hydrocarbon receptor (AhR) signaling pathway - cell viability counter screen (AID 743086); further: nearly all actives have a fitted effect of over 45% in size; further: potency means the concentration at half of the fitted maximal effect
Procedure, shortened: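 HepG2-AhR-luc (HG2L7.5c1) cells, 4000/well, were preincubated 5 h at 37C, exposed to compound in qHTS format for 24 hr at 37C, then given CellTiter-Fluor for 30 min; viability was read as fluorescence in the reporter wells.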

[19] = qHTS assay to identify small molecule agonists of H2AX - cell viability counter screen (AID 1224847; calls by dose curve; further: nearly all actives have a fitted effect of over 30% in size; further: potency means the concentration at half of the fitted maximal effect)
Procedure, shortened: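 CHO-K1 wt, 1000 cells/well, o/n 37C; cpds 15 conc, 3 h 37C, 0.76% DMSO; CellTiter-Glo, 30 min RT, luminescence.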

[20] = qHTS assay for small molecules that induce genotoxicity in human embryonic kidney cells expressing luciferase-tagged ATAD5 - cell viability (AID 651634; calls by dose curve; further: nearly all actives have a fitted effect of over 25% in size)
Procedure, shortened: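 Cytotoxicity counter-readout: after 15.5 hr compound treatment at 37C, live-cell protease activity in ATAD5-luciferase HEK293T cells measured by CellTiter-Fluor fluorescence, 30 min development at 37C.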

Cc1cc(C)c(C(=O)P(=O)(c2ccccc2)c2ccccc2)c(C)c1
Potency [1]: 54.5 µM (active) | Potency [2]: 54.5 µM (active) | Potency [3]: 43.6 µM (active) | Potency [4]: inactive | Potency [5]: 61.1 µM (active) | Potency [6]: 61.1 µM (active)

N#Cc1cc([N+](=O)[O-])ccc1N
Potency [2]: inactive | Potency [3]: inactive | Potency [4]: inactive | Potency [5]: inactive | outcome [7]: inactive | Potency [8]: inactive | Potency [9]: inactive

CCOC(=O)C(O)(c1ccc(Cl)cc1)c1ccc(Cl)cc1
Potency [10]: 27.6 µM (active) | Potency [11]: inactive | outcome [12]: inactive | Potency [13]: 6.18 µM (active) and 19.3 µM (active) | Potency [14]: 61.8 µM (active) | Potency [15]: 4.91 µM (active) and 61.1 µM (active) | Potency [16]: inactive | Potency [17]: 6.18 µM (active) | Potency [18]: 61.8 µM (active) and inactive | Potency [19]: 90.7 µM (active) and 56.6 µM (active) | Potency [3]: 22.1 µM (active) | Potency [4]: 61.1 µM (active) | outcome [7]: inactive | Potency [8]: inactive

COc1cc(OC)c(OC)cc1C=O
Potency [20]: inactive | outcome [12]: inactive | Potency [14]: inactive | Potency [16]: inactive | Potency [17]: 59.3 µM (active) | Potency [1]: 21.9 µM (active) | Potency [19]: inactive | Potency [2]: 18.7 µM (active) | Potency [3]: inactive | Potency [4]: 59.3 µM (active) | Potency [9]: 19.4 µM (active)

CN1CSC(=S)N(C)C1
Potency [10]: inactive | Potency [20]: inactive | Potency [11]: inactive | outcome [12]: inactive | Potency [13]: 6.08 µM (active) and 5.43 µM (active) | Potency [14]: 24.3 µM (active) | Potency [15]: 3.05 µM (active) and 3.85 µM (active) | Potency [16]: inactive | Potency [17]: 10.8 µM (active) and 27.2 µM (active) | Potency [19]: 56.4 µM (active) | Potency [2]: 4.83 µM (active) and 13.6 µM (active) | Potency [3]: inactive | Potency [4]: 13.6 µM (active) and 17.2 µM (active) | Potency [5]: 4.31 µM (active) and 9.66 µM (active) | outcome [7]: inactive | Potency [8]: 27.2 µM (active) and 21.6 µM (active) | Potency [6]: 5.01 µM (active) and 21.6 µM (active) | Potency [9]: inactive

ClC1=C(Cl)[C@]2(Cl)[C@@H]3[C@@H](Cl)[C@H]4O[C@H]4[C@@H]3C1(Cl)C2(Cl)Cl
Potency [20]: inactive | Potency [13]: 61.1 µM (active) | Potency [14]: inactive | Potency [15]: 54.5 µM (active) | Potency [16]: inactive | Potency [17]: inactive | Potency [18]: inactive | Potency [1]: inactive | Potency [19]: 113 µM (active) | outcome [7]: inactive | Potency [8]: inactive | Potency [9]: inactive

CCN(CC)C(=O)Cl
Potency [1]: inactive | Potency [19]: inactive | Potency [2]: inactive | Potency [3]: inactive | Potency [4]: inactive | Potency [5]: inactive | outcome [7]: inactive | Potency [8]: inactive | Potency [6]: inactive | Potency [9]: inactive

CNC(=O)Oc1cc(C)c(SC)c(C)c1
Potency [19]: inactive | outcome [7]: inactive | Potency [8]: inactive | Potency [6]: inactive | Potency [9]: inactive

O=C(Nc1ccccc1-c1ccc(Cl)cc1)c1cccnc1Cl
Potency [20]: inactive | Potency [11]: inactive | outcome [12]: inactive | Potency [13]: 57.8 µM (active) | Potency [15]: 57.8 µM (active) | Potency [16]: inactive | Potency [17]: inactive | Potency [18]: inactive | Potency [1]: 64.8 µM (active) | Potency [2]: 32.5 µM (active) | Potency [5]: 14.5 µM (active) | outcome [7]: inactive | Potency [6]: inactive | Potency [9]: 30.4 µM (active)

c1ccc2c(c1)Sc1ccccc1N2CC1CN2CCC1CC2 (stereo unspecified)
Potency [11]: inactive | Potency [13]: 5.96 µM (active) | Potency [16]: inactive | Potency [17]: inactive | Potency [1]: inactive | Potency [5]: 23.7 µM (active) | Potency [8]: 21.1 µM (active) | Potency [6]: 26.6 µM (active)

O=[N+]([O-])c1c(Cl)c(Cl)cc(Cl)c1Cl
Potency [20]: inactive | Potency [11]: inactive | outcome [12]: inactive | Potency [15]: inactive | Potency [17]: inactive | Potency [2]: inactive | Potency [4]: inactive | outcome [7]: inactive | Potency [8]: inactive | Potency [6]: inactive | Potency [9]: 35.6 µM (active)

CC1COC(Cn2cncn2)(c2ccc(Oc3ccc(Cl)cc3)cc2Cl)O1 (stereo unspecified)
outcome [12]: inactive | Potency [13]: 1.37 µM (active) | Potency [15]: 12.2 µM (active) | Potency [1]: 8.63 µM (active) | Potency [19]: 101 µM (active) | Potency [2]: 4.33 µM (active) | Potency [3]: 21.9 µM (active) | Potency [4]: 10.9 µM (active) | Potency [6]: 21.7 µM (active) | Potency [9]: 39.9 µM (active)

Clc1ccccc1-c1ccccc1Cl
Potency [20]: inactive | outcome [12]: inactive | Potency [13]: inactive | Potency [14]: inactive | Potency [16]: inactive | Potency [18]: inactive | Potency [19]: 64.5 µM (active) | outcome [7]: inactive | Potency [6]: inactive | Potency [9]: inactive

Oc1c(Cl)ccc(Cl)c1Cl
outcome [7]: inactive

CCCN1CCC[C@H](c2cccc(O)c2)C1
Potency [10]: inactive | Potency [20]: inactive | outcome [12]: inactive | Potency [13]: inactive | Potency [14]: inactive | Potency [15]: inactive | Potency [16]: inactive | Potency [17]: inactive | Potency [18]: inactive
